Bioassay records (PubChem BioAssay)
KCNQ2 pot: potentiators of rat KCNQ2 potassium channel; Potassium voltage-gated channel subfamily KQT member 2 (Rattus norvegicus), O88943; CHO-K1 KCNQ2, FluxOR thallium flux fluorescence; stronger effect = higher value; B-score at 10 µM; hit rate 0.54% among 310,000;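 active = fluorescence ratio B-score at least 3 SD of library B-scores, with initial fluorescence B-score within 3 of them, cut at about 5.3 in these data; same plate scores as AID 2156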;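 note: B-score of peak minus minimum over baseline fluorescence ratio after K+ and Tl+ stimulus; positive B-score means potentiation of KCNQ2 with more thallium influx and brighter signal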
KCNQ2 block: rat KCNQ2 potassium channel inhibitors, primary screen, cell-based, CHO-K1, FluxOR thallium flux, B-score. 20 min; stronger effect = lower value. hit rate 1.1% among 310,000. AID 2156, 2009. Potassium voltage-gated channel subfamily KQT member 2 (Rattus norvegicus), O88943. B-score at 10 µM;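 active = fluorescence ratio B-score at most minus 3 library SDs, with starting brightness B-score within 2 library SDs, cut at about -5.5 in these data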
Kir21 confirm: mouse Kir2.1 channel blockers, retest, confirmation, cell-based, FluxOR thallium flux, duplicate; hit rate 41% among 2,300; shares compounds with KCNQ2 pot; Tl flux remaining, % of negative control (stronger effect = lower value), % at 10 µM; AID 2032, 2009; Kir2.1-expressing cells, FluxOR thallium flux fluorescence; stronger effect = lower value;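 active = Primary-screen hit whose thallium flux fell at least 3 control SD below untreated wells in both duplicates, with normal baseline fluorescence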;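 note: 0% = blank wells without stimulus and 100% = stimulated no-compound controls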
HEK293 ctr: counter-screen for Kir2.1 inhibitors: effect in parental HEK293 cells; AID 2105; shares compounds with KCNQ2 pot; FluxOR thallium flux fluorescence; 0% = unstimulated blank wells; FluxOR signal as % of negative control (100 = no effect), % at 10 µM; hit rate 19% among 2,300;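 active = dye signal at least 3 control SD above or below untreated wells in both duplicates, raw fluorescence within 3, either direction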;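 note: percent is based on the flux ratio of peak minus minimum fluorescence over baseline F0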
CHO-K1 ctr: nonspecific thallium flux increase in parental CHO-K1, confirmation, counter-screen for KCNQ2 potentiator project, cell-based, FluxOR thallium flux, duplicate; activity increase over 3SD of controls, % at 10 µM; shares compounds with KCNQ2 pot; AID 2282, 2010; hit rate 43% among 1,200; parental CHO-K1 cells, FluxOR thallium flux fluorescence; zero = vehicle mean+3SD, 100% = vehicle-minus-blank window;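 active = signal rise of at least 3 SD above the untreated control mean, in both duplicate wells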;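 note: counter screen of KCNQ2 potentiator hits so any rise reflects channel-independent effects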
KCNQ1 sel pot: human KCNQ1 channel potentiation off-target, confirmation, selectivity assay for KCNQ2 potentiator project, cell-based, CHO, FluxOR thallium flux; CHO KCNQ1 stable, FluxOR thallium flux fluorescence; beyond 3SD, as % of vehicle-control signal; activation over 3SD threshold, % at 10 µM; hit rate 28% among 1,200; AID 2283, 2010; shares compounds with KCNQ2 pot;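 active = fluorescence ratio rise of at least 3 SD of vehicle wells above their mean, in both replicate wells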;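 note: 0% = vehicle mean plus 3 SD and 100% = vehicle minus unstimulated blank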
Target sequence (P51787 whole entry, looked up): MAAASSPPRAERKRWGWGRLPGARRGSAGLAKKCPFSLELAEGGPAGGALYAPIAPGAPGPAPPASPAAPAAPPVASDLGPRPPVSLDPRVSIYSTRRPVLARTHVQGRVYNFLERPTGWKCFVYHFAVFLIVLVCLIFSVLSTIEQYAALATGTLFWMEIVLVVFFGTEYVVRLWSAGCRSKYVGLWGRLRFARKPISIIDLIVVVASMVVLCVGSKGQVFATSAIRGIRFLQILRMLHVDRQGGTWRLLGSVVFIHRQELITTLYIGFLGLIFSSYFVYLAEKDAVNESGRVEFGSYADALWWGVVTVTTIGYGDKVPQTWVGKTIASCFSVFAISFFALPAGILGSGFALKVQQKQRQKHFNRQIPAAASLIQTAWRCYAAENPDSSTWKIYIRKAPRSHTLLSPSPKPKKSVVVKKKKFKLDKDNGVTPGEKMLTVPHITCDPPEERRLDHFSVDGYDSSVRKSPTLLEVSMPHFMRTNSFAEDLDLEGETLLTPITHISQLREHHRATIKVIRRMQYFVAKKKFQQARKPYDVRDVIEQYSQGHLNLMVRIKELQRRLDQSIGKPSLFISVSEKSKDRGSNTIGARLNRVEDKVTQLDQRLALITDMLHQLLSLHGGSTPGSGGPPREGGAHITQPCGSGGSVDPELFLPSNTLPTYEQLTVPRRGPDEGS
KCNQ2 pot confirm: rat KCNQ2 channel potentiators, confirmation, cell-based, CHO, FluxOR thallium flux, duplicate; CHO-KCNQ2 cells, FluxOR thallium flux fluorescence; AID 2287, 2010; shares compounds with KCNQ2 pot; hit rate 68% among 1,200; potentiation, less the hit threshold, % at 10 µM;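 active = fluorescence ratio rising 3 SD or more over the vehicle control mean in both replicates, plus primary screen hit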;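 note: peak minus minimum thallium fluorescence divided by baseline after K/Tl stimulus; 0% = vehicle mean plus 3 SD and 100% = vehicle minus unstimulated blank difference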
Kir2-1 sel: mouse Kir2.1 channel activation off-target, confirmation, selectivity assay for KCNQ2 potentiator project, cell-based, HEK293, FluxOR thallium flux. HEK293 Kir2.1, FluxOR thallium flux fluorescence. hit rate 2% among 1,200. activity over 3SD threshold, % at 10 µM. shares compounds with KCNQ2 pot;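 active = fluorescence ratio rise of at least 3 SD above the vehicle-control mean, seen in both replicates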;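 note: 0% = vehicle mean plus 3 SD and 100% = vehicle minus no-stimulus blank window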
KCNQ2 W236L MoA: potentiators of retigabine-insensitive KCNQ2 W236L, mechanism study for KCNQ2 potentiator project, cell-based, rat KCNQ2 W236L, CHO, automated patch clamp; shares compounds with KCNQ2 pot; hit rate 10% among 940; current increase over 3SD of negative controls (%), stronger effect = higher value, % at 25 µM; automated patch clamp current; AID 2558, 2010;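 active = current increase at least 3 SD of the untreated controls above them in both duplicate recordings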
* hit, by the source's call; i = inactive; . = not tested or not shown. Sampled rows, rich in hits. Any-hit rate of the full collection: about 1.6%.

SMILES	KCNQ2 pot	KCNQ2 block	Kir21 confirm	HEK293 ctr	others
COC(=O)c1sccc1NC(=S)NCc1ccc(Cl)cc1	7.23*	i	i	212.5%*	CHO-K1 ctr=2.7*;KCNQ1 sel pot=-19.8;KCNQ2 pot confirm=38.5*;Kir2-1 sel=-22.4;KCNQ2 W236L MoA=i
CCN(CC(=O)NC1CCS(=O)(=O)C1)S(=O)(=O)c1ccc2ccccc2c1 (configuration not stated)	0.37	i	.	.
CCN1CCN(C(=O)CS(=O)Cc2nc(-c3cccc(C)c3)oc2C)CC1 (configuration not stated)	.	i	.	.
CCc1ccc(CN2CCCC(C(=O)Nc3ccccc3-c3ccc(OC)cc3)C2)o1 (configuration not stated)	-6.14	-6.14*	i	i
Cc1ccc(CNS(=O)(=O)c2ccc3c(c2)n(C)c(=O)c(=O)n3C)cc1	0.13	i	.	.
Cc1ccc(C(=O)c2cc([N+](=O)[O-])ccc2N2CCCCC2)cc1C	.	i	.	.
Cc1ccccc1Cn1c(=N)n(CC(O)c2ccco2)c2ccccc21 (configuration not stated)	.	i	63.5%*	i
COc1ccc(NC(=O)c2ccc(Br)o2)cc1	0.29	i	.	.
CC(=O)C1=C(C)NC(SCC(=O)c2ccc(C)cc2)=C(C#N)C1c1ccco1 (configuration not stated)	11.7*	i	i	i	CHO-K1 ctr=-11.6;KCNQ1 sel pot=-19.7;KCNQ2 pot confirm=-21.5;Kir2-1 sel=-46.2
CC(C)c1nnc(SCC(=O)NCCC2=CCCCC2)n1N	5.87*	i	i	i	CHO-K1 ctr=-17.2;KCNQ1 sel pot=2.2*;KCNQ2 pot confirm=23.5*;Kir2-1 sel=-20.8;KCNQ2 W236L MoA=2.6%*
CCCc1nc2oc3c(NCCN(C)C)ncnc3c2c2c1CCCC2	5.36*	i	i	i	CHO-K1 ctr=-15.5;KCNQ1 sel pot=-4.5;KCNQ2 pot confirm=50.7*;Kir2-1 sel=-56.6;KCNQ2 W236L MoA=i
O=C(CNC(c1ccccc1)c1ccccc1)Nc1ccccc1F	.	i	.	.
Cc1onc(-c2c(F)cccc2Cl)c1C(=O)OCC(=O)c1c[nH]c2ccccc12	6.42*	i	i	i	CHO-K1 ctr=-4.6;KCNQ1 sel pot=-9.6;KCNQ2 pot confirm=-1.3;Kir2-1 sel=-20.9
CCCC(=O)Nc1ccc(C(=O)N/N=C/c2cccnc2)cc1	1.62	i	.	.
CCn1c(=O)c(C(=O)NCc2cccnc2)c(O)c2ccccc21	1.07	i	.	.
CCOc1ccc2[nH]c(=O)c(CN(Cc3cccs3)C(CC)c3nnnn3C(C)(C)CC)cc2c1 (configuration not stated)	.	i	.	.
COc1ccccc1C(CC(=O)N1CCCC1)c1ccc2c(c1)OCO2 (configuration not stated)	.	i	.	.
C(=N\n1cnnc1)/C1CCCCC1	1.89	i	.	.
O=C1CC(=C(c2ccccc2)c2ccccc2)C(=O)N1CCCN1CCN(c2cccc(Cl)c2)CC1	.	i	.	.
Cc1nn2c(N)c(-c3ccccc3)cnc2c1-c1ccc(Cl)cc1	.	i	.	.
O=C(NCc1ccccn1)c1ccc(Cl)s1	.	i	.	.
O=C1CC(N2CCC(Cc3ccccc3)CC2)C(=O)N1CCc1ccccc1 (configuration not stated)	5.69*	i	i	i	CHO-K1 ctr=-6.5;KCNQ1 sel pot=-27.7;KCNQ2 pot confirm=7.5*;Kir2-1 sel=-32.1;KCNQ2 W236L MoA=i
Cc1cc(C)c(NC(=O)CSc2nc3ccc(NC(=O)CSc4nnnn4-c4ccccc4)cc3s2)c(C)c1	1.54	i	.	.
N#C/C(=C\c1cccc(Br)c1)C(=O)N1CCCCC1	-8.53	-8.53*	45.0%*	i
Cc1ccc2cc(CCNS(=O)(=O)c3ccc(F)cc3)c(=O)[nH]c2c1C	1.24	i	.	.
SMILES	KCNQ2 pot	KCNQ2 block	Kir21 confirm	HEK293 ctr	others
N#Cc1c(NCCN)nc(-c2ccccc2)c2c1CCCC2	.	i	45.5%*	i
CCC(=O)NCCc1nc2cc(NC(=O)c3cccc([N+](=O)[O-])c3)ccc2n1C	0.49	i	.	.
CCOC(=O)c1cnn(CCOC(=O)c2ccc(OC)cc2)c1NC(=O)c1ccc(OC)cc1	0.19	i	.	.
S=C(Nc1ccccc1)N1CCCCC1	6.94*	i	i	i	CHO-K1 ctr=-13.7;KCNQ1 sel pot=6.3*;KCNQ2 pot confirm=-14.0;Kir2-1 sel=-28.9
CCCOc1ccc(OCCOCCN2CCc3ccccc3C2)cc1	0.21	i	60.5%*	i
Oc1c(Cl)cc(Cl)cc1Sc1cc(Cl)cc(Cl)c1O	44.7*	i	i	375.0%*	CHO-K1 ctr=47.1*;KCNQ1 sel pot=-3.1;KCNQ2 pot confirm=222.7*;Kir2-1 sel=-29.6;KCNQ2 W236L MoA=i
O=[N+]([O-])c1cc(C(F)(F)F)ccc1Sc1nccn1Cc1ccccc1	.	i	58.5%*	i
COc1ccc(OCC(=O)NNC(=O)C(=O)Nc2cc(OC)ccc2OC)cc1	11.4*	i	i	264.0%*	CHO-K1 ctr=41.8*;KCNQ1 sel pot=-5.1;KCNQ2 pot confirm=8.0*;Kir2-1 sel=-26.2;KCNQ2 W236L MoA=i
Cc1nn(-c2ccccc2)c(C)c1N	1.09	i	.	.
CC(=O)c1ccc(NC(=O)C2CCCC2)cc1	.	i	.	.
Cc1cc(C)c2nc(NNC(=O)c3ccc(S(=O)(=O)N4CC(C)CC(C)C4)cc3)sc2c1 (configuration not stated)	5.83*	i	i	i	CHO-K1 ctr=60.6*;KCNQ1 sel pot=-10.7;KCNQ2 pot confirm=-22.2;Kir2-1 sel=-29.1
CCCCOC(=S)NC(=O)c1sc2ccccc2c1Cl	17*	i	i	445.5%*	CHO-K1 ctr=-3.4;KCNQ1 sel pot=47.1*;KCNQ2 pot confirm=83.1*;Kir2-1 sel=-14.8;KCNQ2 W236L MoA=i
CN(C(=O)COC(=O)c1ccc2c(c1)OCCO2)c1ccccc1	.	i	.	.
CC(=O)N1c2ccc(S(=O)(=O)N3CCCC3)cc2CC1C(=O)NCc1ccc(OC(C)C)cc1 (configuration not stated)	0.7	i	.	.
CCn1c(=O)c(C(=O)NCc2ccccc2OC)c(O)c2ccccc21	.	i	.	.
Cc1ccc(N=Nc2ccc(O)c3ncccc23)cc1C	2.79	i	.	.
C[C@H](NC(=O)[C@H]1N2C(=O)c3ccccc3C2SC1(C)C)C(=O)NCC1CCCO1 (some centres not stated)	0.68	i	.	.
Cc1ccc2nsnc2c1S(=O)(=O)Nc1cccc2nsnc12	6.13*	i	i	237.5%*
Cc1cc(/C=C(\C#N)C(=O)NCc2ccco2)c(C)n1-c1cccnc1	0.47	i	.	.
O=C(CCN1CCCCC1)c1ccc2c(c1)OCCO2	.	i	.	.
CC(C)(C)c1nn(-c2ccccc2)c2nc(Cl)c(C=O)cc12	.	i	.	.
O=C(COC(=O)Cc1n[nH]c(=O)c2ccccc12)Nc1ccc(Cl)cc1F	.	i	.	.
